Laboratory results: PubChem BioAssay (NCI)
Where “and” joins values, the source holds several entries; their conditions need not be identical. Identical values can stand only once. This is part of a sample that, as a whole, favours compounds with a hit. Of some 83,000 tested, about 20% had one in any assay.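 Single-dose data. Exposure time 48 hours. Values below 10 considered active.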 A number with no mark means an inactive call. Calls of active or inactive are those of the source.

system: HL-60(TB) leukemia; test: NCI-60 one-dose screen, 48 h (100 = growth as untreated, 0 = no growth, -100 = all killed); conditions: 10 µM unless noted

Row | SMILES | growth
1 | COc1ccccc1S(=O)(=O)Nc1ccc2c(c1)CN(C)C(=O)N2 | 21.9%
2 | CCCNC(=S)N/N=C(\C)c1ccccn1 | -8.41% (active)
3 | O=C(CCl)N(O)c1ccc(/C=C/c2ccccc2)cc1 | 69.4% and 51%
4 | CCOC(=O)NC(N)=O | 92.4%
5 | O=C(c1ccccc1)C1C(=O)N2C(=S)N(c3ccccc3)C(=O)C2C1c1ccc(Cl)cc1 (stereo not given) | 100%
6 | CN(C)CCNC(=O)n1cc(-c2ccncc2)c(-c2cc(O)cc(Cl)c2)n1 | 87.1%
7 | CC1(C(=O)O)NC(C(=O)O)Cc2c1[nH]c1ccccc21 (stereo not given) | 99.8%
8 | CCCCCCCCCCCC(=O)C(CCCCCCCCCC)C(=O)Nc1ccccc1 (stereo not given) | 101%
9 | COc1ccc(-c2nc(-c3ccccn3)c(-c3ccccn3)n2CC(C)C)cc1OC1CCCC1 | -43.5% (active)
10 | COc1cc(OCc2cccc(-c3ccc(C(O)c4nccs4)cc3)c2C)cc(OC)c1CNCCNC(C)=O (stereo not given) | 101%
11 | NC(N)=Nc1ccc(S(=O)(=O)O)cc1 | 108%
12 | CC[C@@H](C(=O)[C@H](C)[C@H](O)[C@@H](C)[C@H]1O[C@H]([C@@H](CC)C(=O)O)CC[C@H]1C)C1O[C@]2(C=C[C@@H](O)[C@]3(CC[C@@](C)([C@H]4CC[C@](O)(CC)[C@H](C)O4)O3)O2)[C@H](C)C[C@@H]1C (stereo not given in full) | -36.8% (active)
13 | COC(=O)Nc1nc2ccc(C(=O)c3ccccc3N(C)C3COC3)cc2[nH]1 | 15.6%
14 | COc1ccc(-c2cn(-c3ccccc3)c(-c3ccccc3)n2)cc1OC | 8.37% (active)
15 | Cc1c2c(cc3c1[nH]c1ccccc13)C=NCC2 | 93.3%
16 | O=C(Nc1ccc([N+](=O)[O-])cc1Cl)c1cc(Cl)ccc1O | -30.7% (active) and -30.9% (active)
17 | Oc1c(Cl)cc(Cl)cc1C=NCC1CCC(CN=Cc2cc(Cl)cc(Cl)c2O)CC1 (stereo not given) | 73.9%
18 | COc1cc(-c2nn(-c3cccc(NC(=O)CN4CCOCC4)c3)cc2-c2cccnc2)ccc1Cl | 84%
19 | COc1ccc(-c2nn(-c3cccc(Cl)c3)cc2-c2c(C#N)c(=O)n3[nH]c(-c4ccccc4)nc3c2C#N)cc1 | 79.9%
20 | CN1C=CN(Cc2ccc(-c3ccccn3)nc2)[CH-]1.CN1C=CN(Cc2ccc(-c3ccccn3)nc2)[CH-]1.[Au+3] | -9.42% (active)
21 | CN1CCN(CCOc2cc(OC3CCOCC3)c3c(Nc4c(Cl)ccc5c4OCO5)ncnc3c2)CC1 | 101%
22 | Cc1ccc(/C=C/c2c(C(=O)/C=C/c3ccc(C(F)(F)F)cc3)c(C)nc3ccccc23)cc1 | -41.3% (active)
23 | O=c1c(-c2nc3ccccc3[nH]2)cc2ccccc2n1Cc1cn(Cc2ccc(F)cc2)nn1 | 0.035% (active)
24 | N#Cc1c(-c2ccc(O)cc2)c2c(N)nn(-c3ccccc3)c2[nH]c1=O | 102%
25 | O=C(CC12CC3CC(CC(C3)C1)C2)NCCOCCOCCNC(=O)c1cc2c(o1)C(=O)c1ccccc1C2=O | -16% (active)
